# Measurements as given in the supplement of paper PMC6555819.
# Experiments:
# Test in all cases: PBM binding z-score (relative to random genomic background probes); higher = stronger binding; sequences stand for … in GC…GCGATTGACAGCGTAGAATGAAGG
# [1] = system: FXR:RXRa (NR concentration 270 nM, RXRa partner concentration 90 nM)
# Outline: (§1)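 Binding z-scores take random background probes as their reference. They come from custom Agilent 4×180K protein-binding microarrays incubated 1 h with ligand-free nuclear receptor dimers, with antibodies against each partner (one per run) detecting binding. Scanned fluorescence was regression-normalized.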
# [2] = system: LXRa:RXRa (NR concentration 270 nM, RXRa partner concentration 90 nM)
# Outline: as §1
# [3] = system: LXRa homodimer (NR concentration 270 nM)
# Outline: as §1
# [4] = system: LXRb:RXRa (NR concentration 270 nM, RXRa partner concentration 90 nM)
# Outline: as §1
# [5] = system: LXRb homodimer (NR concentration 270 nM)
# Outline: as §1
# [6] = system: PPARa:RXRa (NR concentration 270 nM, RXRa partner concentration 90 nM)
# Outline: as §1
# [7] = system: PPARg:RXRa (NR concentration 180 nM, RXRa partner concentration 90 nM)
# Outline: as §1
# [8] = system: PPARg:RXRa 270nM:90nM, anti-RXR (NR concentration 270 nM, RXRa partner concentration 90 nM)
# Outline: as §1
# [9] = system: PPARg:RXRa 30nM:10nM, anti-RXR (NR concentration 30 nM, RXRa partner concentration 10 nM)
# Outline: as §1
# [10] = system: PPARg:RXRa 90nM:30nM, anti-RXR (NR concentration 90 nM, RXRa partner concentration 30 nM)
# Outline: as §1
# [11] = system: PPARg:RXRa DBDmut IVT, anti-RXR (DBD mutation: RXRa K156A/R161A, NR concentration 270 nM, RXRa partner concentration 90 nM)
# Outline: as §1
# [12] = system: PPARg:RXRa IVT, anti-PPARg (NR concentration 270 nM, RXRa partner concentration 90 nM)
# Outline: as §1
# [13] = system: PPARg DBDmut:RXRa IVT, anti-PPARg (DBD mutation: PPARg1 K132A/R137A, NR concentration 270 nM, RXRa partner concentration 90 nM)
# Outline: as §1
# [14] = system: PPARg DBDmut IVT, anti-PPARg (DBD mutation: PPARg1 K132A/R137A, NR concentration 270 nM)
# Outline: as §1
# [15] = system: PPARg homodimer (NR concentration 180 nM)
# Outline: as §1
# [16] = system: PXR:RXRa (NR concentration 270 nM, RXRa partner concentration 90 nM)
# Outline: as §1
# [17] = system: PXR homodimer (NR concentration 270 nM)
# Outline: as §1
# [18] = system: RARa:RXR (NR concentration 270 nM, RXRa partner concentration 90 nM)
# Outline: as §1
# [19] = system: RARa homodimer (NR concentration 270 nM)
# Outline: as §1
# [20] = system: RARb:RXRa (NR concentration 270 nM, RXRa partner concentration 90 nM)
# Outline: as §1
Sequence,PBM binding z-score [1],PBM binding z-score [2],PBM binding z-score [3],PBM binding z-score [4],PBM binding z-score [5],PBM binding z-score [6],PBM binding z-score [7],PBM binding z-score [8],PBM binding z-score [9],PBM binding z-score [10],PBM binding z-score [11],PBM binding z-score [12],PBM binding z-score [13],PBM binding z-score [14],PBM binding z-score [15],PBM binding z-score [16],PBM binding z-score [17],PBM binding z-score [18],PBM binding z-score [19],PBM binding z-score [20]
CCTTATGGGTCACTCCAGGTTATAGCATCGGAGT,3.67,7.24,1.43,4.49,-0.105,3.92,4.6,4.39,1.84,3.6,5.51,5.56,1.27,1.01,1.61,4.22,0.18,2.9,0.657,3.35
GATACAGGGTCAGCTAGAAGCCAGAGTATGGAAA,4.4,2.38,-0.483,2.13,-0.479,4.45,3.76,3.04,1.33,1.83,1.32,2.21,-0.0163,-0.227,2.08,1.64,0.0123,2.84,-0.0258,3.78
AGTCAAAGTTCACTAGGTCACGTAAGATTCAGCT,6.19,6.11,5.68,4.32,1.45,6.04,9.33,7.67,4.81,7.31,5.56,6.73,1.41,1.03,4.02,5.52,3.91,5.75,1.46,5.27
AATACAGGGTCATCGTAGGCAAGAGTACGCACAG,7.68,6.03,2.1,4.59,1.4,5.83,7,6.27,3.31,4.97,2.91,4.3,1.57,1.49,4.01,4.55,0.721,5.8,1.82,4.46
GGTACGAGGGCATTCGAGTTGATAGCATGGCGAT,1.45,1.69,-0.269,0.123,-0.742,0.926,0.726,0.262,-0.638,0.0723,1.41,1.41,-0.377,-0.67,-0.0678,3.64,1.73,0.568,-0.0392,1.95
CGTCCAAGGTCAAGGTCAGTGATAGAGACTCGAA,7.73,5.59,1.52,4.55,0.758,6.02,6.2,6.15,2.73,4.98,3.79,4.5,1.28,0.138,4.99,5.05,1.18,5.44,2.41,5.73
ATCTCTAGGTAGAGTTCAGTGAAAGATCGATAGA,0.805,1.62,1.28,1.2,0.516,1.78,1.1,2.33,0.898,1.93,0.277,0.789,1.33,0.623,0.95,2.52,2.07,1.22,0.329,1.82
